In the supplement of paper PMC12350171:
Counter-ions that a name gives are not always drawn. A number with no mark means an inactive call.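 How the source made its calls: active = AUC significantly below DMSO controls by Student t-fit with adjusted P under 0.01; inactive = not significantly reduced.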

system: Haemophilus parainfluenzae; assay: growth AUC normalised to DMSO control (fraction of control); higher = less growth inhibition, active = hit call of the paper; settings: 20 µM
How it was run: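 Pathogens were passaged twice under anaerobic conditions, then inoculated into pre-reduced mGAM plates at a starting OD578 of 0.01, with compound at 20 μM and 1% DMSO, and sealed with breathable membranes. For Haemophilus parainfluenzae, the medium was supplemented with hemin and NAD. OD578 was read every hour for 24 h in three biological replicates. Growth-curve AUC was calculated by the trapezoidal rule up to the exponential-to-stationary transition and normalised to DMSO controls on the same plate.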

Row | Compound | growth AUC normalised to DMSO control
1 | COc1cc(N)c(Cl)cc1C(=O)NC1CCN(CCCOc2ccc(F)cc2)CC1OC (centres undefined) [Cisapride] | 1.03
2 | OCC(O)CN1CCN(c2ccccc2)CC1 (centres undefined) [Dropropizine] | 1.07
3 | CN[C@@H]1[C@H](O[C@H]2[C@H](O[C@H]3[C@H](O)[C@@H](O)[C@H](NC(=N)N)[C@@H](O)[C@@H]3NC(=N)N)O[C@@H](C)[C@]2(O)CO)O[C@@H](CO)[C@H](O)[C@H]1O [Dihydrostreptomycin sulfate] | 0.0409 (active)
4 | COc1ccc([C@@H]2Sc3ccccc3N(CCN(C)C)C(=O)[C@@H]2OC(C)=O)cc1 [Diltiazem hydrochloride] | 0.988
5 | Cc1cc(CC(=O)O)n(C)c1C(=O)c1ccc(Cl)cc1 [Zomepirac sodium salt] | 0.993
6 | Nc1ccc(C(=O)O)c(O)c1 [Aminosalicylic acid] | 1.09
7 | CC(=O)OCC1=C(C(=O)O)N2C(=O)[C@@H](NC(=O)Cc3cccs3)[C@H]2SC1 [Cephalothin sodium salt] | 0.0326 (active)
8 | OCCOCCN1CCN(C(c2ccccc2)c2ccc(Cl)cc2)CC1 (centres undefined) [Hydroxyzine dihydrochloride] | 0.978
9 | CC[C@H]1OC(=O)[C@H](C)[C@@H](O[C@H]2C[C@@](C)(OC)[C@@H](O)[C@H](C)O2)[C@H](C)[C@@H](O[C@@H]2O[C@H](C)C[C@H](N(C)C)[C@H]2O)[C@](C)(O)C[C@@H](C)CN(C)[C@H](C)[C@@H](O)[C@]1(C)O [Azithromycin] | 0.0436 (active)
